Reference: ChEMBL document CHEMBL3433997, “St. Jude Leishmania screening dataset” (2016)

Each compound was assayed against Solute carrier family 2, facilitated glucose transporter member 1 (Homo sapiens) (UniProt P11166) (assay: ST_JUDE_LEISH: Cytotoxicity at 2uM final concentration against transgenic Leishmania Mexicana promastigotes LmGLUT1 that are glucose transport deficient and complemented with the human glucose transporter GLUT1. Activity is measured by DNA content using SYBR green in vitro).
Sequence of Solute carrier family 2, facilitated glucose transporter member 1 (Homo sapiens) (P11166 whole entry): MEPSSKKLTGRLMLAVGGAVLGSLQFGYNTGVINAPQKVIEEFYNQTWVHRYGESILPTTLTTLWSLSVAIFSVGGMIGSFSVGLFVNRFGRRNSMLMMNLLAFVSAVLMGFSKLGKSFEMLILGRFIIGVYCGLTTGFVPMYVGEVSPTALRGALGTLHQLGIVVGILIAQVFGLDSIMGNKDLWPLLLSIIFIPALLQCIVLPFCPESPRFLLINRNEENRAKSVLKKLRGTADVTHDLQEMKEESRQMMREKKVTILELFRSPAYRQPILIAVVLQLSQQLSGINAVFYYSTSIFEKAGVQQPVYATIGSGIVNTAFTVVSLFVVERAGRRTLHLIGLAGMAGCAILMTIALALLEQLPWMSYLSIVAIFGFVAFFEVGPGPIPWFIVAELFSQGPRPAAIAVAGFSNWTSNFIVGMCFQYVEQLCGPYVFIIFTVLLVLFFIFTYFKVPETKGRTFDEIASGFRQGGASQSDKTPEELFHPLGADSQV
Type: functional

| SMILES | inhibition [%] |
| --- | --- |
| CN(C)C(C)(C)CN(Cc1ccc(-c2ccc(C(F)(F)F)cc2)cc1)C(=O)Cn1c(CCc2cccc(F)c2F)nc(=O)c2ccccc21 | 1.52 |
| COc1ccccc1CCNc1nccc(N[C@@H](Cc2ccccc2)C(=O)NCc2cccs2)n1 | 1.78 |
| Cc1[nH]c(C)c(-c2ccc(Oc3ccc(Cl)cc3)cc2)c(=O)c1C | 11.4 |
| COCCn1c(Sc2ncnc3sccc23)nc2ccccc21 | 0.98 |
| CCOC(=O)NCC(=O)Nc1cccc(-c2cccc(-c3nc4cccc(C)c4[nH]3)c2)c1 | 1.11 |
| CC(C)c1ccc(CN2CCC(NC(=O)c3ccc(-c4cccc(Cl)c4)s3)CC2)cc1 | 5.24 |
| Cc1cccc(-n2nc(C)c3c2NC(=O)CC3C(=O)c2ccc(Cl)s2)c1 (stereo not given) | 1.99 |
| CC(=O)N(C)c1cccc(C(=O)Nc2ccc(-c3cccc(-c4nc5cc(C(F)(F)F)ccc5[nH]4)c3)cc2)c1 | 11.5 |
| NC(=O)C1CCN(Cc2ccc(-c3ccc(-c4nc5cc(C(F)(F)F)ccc5[nH]4)s3)cc2)CC1 | 4.68 |
| COc1ccc2nccc(N3C[C@H]4C[C@@H]3CN4CCNCc3ccc4c(n3)NC(=O)CS4)c2n1 | -0.98 |
| O=C(Nc1ccccc1F)N(CCCn1ccnc1)Cc1csc(-c2ccc(CNCc3ccccc3)cc2)n1 | -0.67 |
| CCN1CCN(CCCNc2ccnc3cc(Cl)ccc23)CC1 | 0.93 |
| CCc1ccc(NC(=O)c2ccc(CN3CCCN(Cc4cccc(C)c4)CC3)cc2)cc1 | 7.45 |
| Nc1ccnc2ccc(OCCCCCCc3ccccc3)cc12 | -1.77 |
| Cc1cccnc1Nc1nc(-c2ccccn2)cs1 | 93.5 |
| CN(C)CCNc1ncnc2c1[nH]c1ccc(Cl)cc12 | 3.7 |
| CCCCC(CC)C(=O)C(NC(=O)[C@H](CSC(c1ccccc1)(c1ccccc1)c1ccccc1)NC(=O)OC(C)(C)C)C(=O)OC (stereo not given in full) | 3.84 |
| CC(C)N1CCN(C(CN2CCN(CCCOc3cccc(F)c3)CC2)c2ccc(F)cc2)CC1 (stereo not given) | -2.25 |
| CCC[C@@H](/C=N/N(C)C(=O)OC(C)(C)C)NC(=O)[C@H](CC(C)C)NC(=O)c1cc2cccc(OC)c2o1 | 3.02 |
| COC(=O)c1cccc(C#CCCOCCCCCCNC[C@H](O)c2cc(Cl)c(N)c(Cl)c2)c1 | 2.64 |

| SMILES | inhibition [%] |
| --- | --- |
| COc1ccc(CCNCCCCCNCCc2ccc(Cl)cc2)cc1OC | 7.58 |
| Cc1ccc(F)c(CN2CCC(N3CC(c4ccccc4)(c4ccccc4)OC3=O)CC2)c1Cl | 10.4 |
| CCN(CCCN1CCCCC1)c1cc(C)nc(Nc2cc(Cl)cc(Cl)c2)n1 | 0.93 |
| Cc1ccccc1C1CCN(C2CCC(NC(=O)/C=C/c3cccc(Cl)c3Cl)CC2)CC1 (stereo not given) | 4.12 |
| Cn1c(=O)n(C)c2cc(CNCCNc3ccnc4cc(Cl)ccc34)ccc21 | 2.25 |
| O=C(NCCCCCN1CCC(c2c[nH]c3ccccc23)CC1)Nc1cccc(Br)c1 | 8.56 |
| c1ccc2[nH]c(Nc3ccc(Nc4nc5ccccc5[nH]4)cc3)nc2c1 | 0.45 |
| COc1cc(NC(=O)CCCCCCCCN2CCN(C)CC2)c2ncccc2c1 | 1.29 |
| CNC(=O)c1ccccc1Nc1nc(Nc2cccc(CS(C)(=O)=O)c2)ncc1C | 3.44 |
| CN1CCN(CCCN(Cc2ccc(-c3cccc(CNC4CCCC4)c3)cc2)C(=O)Nc2ccccc2)CC1 | 9.1 |
| COc1ccc2nccc([C@@H](O)CN3CCC(NCCOc4cccc(C(F)(F)F)c4)CC3)c2c1 | 9.63 |
| OC[C@H]1CCCN1CC#Cc1cc2c(Nc3ccc(OCc4cccc(F)c4)c(Cl)c3)ncnc2s1 | 3.54 |
| CCCCN(CCCC)CCCCNc1c2ccccc2nc2ccccc12 | 26 |
| COCC(=O)Nc1nc2ccccc2[nH]1 | 2.56 |
| COc1ccc(F)cc1-c1ccccc1CNC(=O)CN(C)S(=O)(=O)c1cc(C)cc(Cl)c1C | 1.17 |
| OC(c1cc(C(F)(F)F)nc2c(F)cccc12)C1CCCCN1 (stereo not given) | 0.27 |
| COC(=O)c1ccc2nc(-c3ccc(/C=C/C(=O)NC4CCN(Cc5ccccc5)CC4)cc3)[nH]c2c1 | 0.71 |
| CN(C)C(=O)n1cnc(S(=O)(=O)N(C)c2ccc(Cl)cc2)n1 | 5.67 |
| O=C(Nc1ccc(-c2csc(-c3nc4ccccc4[nH]3)c2)cc1)Nc1ccc(F)c(F)c1F | 0.67 |
| Nc1nc(N)c2cc(NS(=O)(=O)c3ccc(-c4ccccc4)cc3)ccc2n1 | 4.33 |
